Broadly, the inhibition is the change of the read-out against control, counted positive when it falls.

Among all 96,000 compounds or so, about 20,000 (21%) were called active.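 The calls were made as follows: active = CYP2C19 inhibition above a set limit at 5 µM in the primary screen (cut at about 50% in these data); inactive = the rest.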 These entries were drawn from the full list.

Sequence of Cytochrome P450 2C19 (Homo sapiens) (P33261 whole entry, looked up): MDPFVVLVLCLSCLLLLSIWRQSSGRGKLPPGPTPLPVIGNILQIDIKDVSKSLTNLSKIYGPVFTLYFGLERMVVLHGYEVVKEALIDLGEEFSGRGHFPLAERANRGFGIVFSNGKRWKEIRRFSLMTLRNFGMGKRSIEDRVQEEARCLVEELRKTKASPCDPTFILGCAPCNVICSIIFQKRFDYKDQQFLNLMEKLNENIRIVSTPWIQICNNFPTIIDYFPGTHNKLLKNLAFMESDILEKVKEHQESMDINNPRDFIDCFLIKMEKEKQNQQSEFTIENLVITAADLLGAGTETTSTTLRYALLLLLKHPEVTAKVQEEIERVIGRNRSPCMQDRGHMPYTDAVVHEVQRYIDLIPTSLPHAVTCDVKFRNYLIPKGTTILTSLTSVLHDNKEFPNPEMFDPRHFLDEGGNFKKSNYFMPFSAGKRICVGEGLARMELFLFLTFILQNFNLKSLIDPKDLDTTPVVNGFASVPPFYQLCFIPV

This assay has as its target Cytochrome P450 2C19 (Homo sapiens) (UniProt P33261). Kind of assay: blockers of cytochrome P450 2C19 activity – biochemical, luminescence, ADME assay, primary screen (AID 778).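 Also: plate controls were negative control wells for no effect and 2.5 mM tranylcypromine positive control for full effect.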 The note with it: CYP2C19 Supersomes, luciferin-H EGE luminescence, 30 min; at 5 µM; hits give high values.
Take `COc1ccc(Cn2cccc(NC(=O)Nc3ccc(C#N)cc3)c2=O)cc1`: the inhibition was 5.5% (inactive).

As for `Cc1ccc(C(=O)NCC2CCCO2)o1` (stereo not drawn), the inhibition was -1.3% (inactive).

As for `CCCc1nc(N)nc2c1C(=O)CC(C)(C)C2`, the inhibition is 7.6% (inactive).

Regarding `CCSc1nnc(NC(=O)Cc2ccccc2OC)s1`, the inhibition was 36.5% (inactive). In the case of `CCN(CC)c1ccc(NC(=O)c2ccc(Cl)nc2)cc1` it was 7.7% (inactive). Take `O=C(CCl)NNc1cccc(Cl)n1`: the inhibition is 6.7% (inactive). As for `CCC(=O)N1CCN=C1SCc1ccc(F)cc1`, the inhibition was 78.7% (active). In the case of `COc1ccc(-c2cn3ccsc3n2)cc1` it was 14.3% (inactive). The same measure for `O=C(CCCOc1ccccc1)Nc1cccc(C(=O)O)c1`: 1.2% (inactive).

On to `CCn1c2c(c3ccc(OC)cc31)CCCC2=O`, for which the inhibition is 7.5% (inactive). In the case of `CC(Oc1ccc(Cl)cc1)C(=O)Nc1ncccn1` (stereo not drawn) it was 30% (inactive). The same measure for `O=C(Cn1ccc([N+](=O)[O-])n1)NCc1cccs1`: 0.6% (inactive); for `O=C(Nc1ccccc1)c1ccc2nsnc2c1`: 18.4% (inactive); for `Cc1ccc(C2CC2C(=O)NN)cc1` (stereo not drawn): 47.6% (inactive). In the case of `COc1ccc(-n2cnc3cc(NCc4ccco4)ccc32)cc1` it was 42.6% (inactive); in that of `N#Cc1nc(Cc2cccc3ccccc23)oc1NCc1ccc2c(c1)OCO2`, 48.7% (inactive). Regarding `Cc1cc(C(=O)COC(=O)c2cccs2)c(C)n1-c1c(C)n(C)n(-c2ccccc2)c1=O`, the inhibition is -0.8% (inactive).

With `CCOC(=O)Cc1csc(NC(=O)C(C)(C)C)n1`, the inhibition was 15.4% (inactive).

Turning to `Cn1c(-c2ccc(F)cc2)cnc1SCC(=O)NCc1ccco1`, the inhibition was 10.8% (inactive).

As for `CCOC(=O)N1CCN(CC(=O)c2c(C)[nH]c3ccccc23)CC1`, the inhibition was 88% (active).

For `O=C(Nc1ccccc1)N(Cc1cccnc1)Cc1ccco1`, the inhibition was 76.4% (active). Turning to `O=C(NC1CCCCC1)c1ccc2c(=O)n(CC3CCCO3)c(=O)[nH]c2c1` (stereo not drawn), the inhibition was 0.4% (inactive).

Regarding `CCOc1ccc(N2C(=O)CC(N(O)c3ccccc3)C2=O)cc1` (stereo not drawn), the inhibition is 20.3% (inactive).

In the case of `CCc1ccc(N(CC)c2ncnc3nc[nH]c23)cc1`, the inhibition was 14.9% (inactive).

Regarding `O=C(NC1(C(F)(F)F)NC(=O)N(Cc2cccnc2)C1=O)c1ccccc1Cl` (stereo not drawn), the inhibition was 39.8% (inactive).

Consider `Cc1ccc(NC(=S)Nc2ncccc2C)c(C)c1`, for which the inhibition was 86.3% (active). The same measure for `Cc1noc(C)c1CSCC(=O)Nc1nc2ccc(Oc3ccccc3)cc2s1`: 40.8% (inactive); for `Cc1ccn2cc(-c3nonc3C)cc2c1`: 50.1% (active). In the case of `Cc1cc(C(F)F)n2nc(C(=O)Nc3ccc(S(=O)(=O)NC45CC6CC(CC(C6)C4)C5)cc3)nc2n1` it was 21.2% (inactive); in that of `c1ccc(CC2CCN(c3nc4ccccc4n4cnnc34)CC2)cc1`, -7.7% (inactive); in that of `CCCNC(=O)N1CCN(C(=O)NCCC)CC1`, 4.5% (inactive). Regarding `CCOc1ccc(C(CCc2ccccc2)NC(=O)c2ccc(OC)c(OC)c2)cc1OCC` (stereo not drawn), the inhibition is 56.7% (active). In the case of `COC(=O)c1ccc(/C=N\n2c(C)nnc2C)cc1` it was 8.4% (inactive); in that of `c1cnn(-c2cc(N3CCOCC3)ncn2)c1`, 5.4% (inactive).

As for `COc1cccc2cc(C(C)N(CCCN3CCOCC3)C(=O)Nc3ccc(Cl)cc3)oc12` (stereo not drawn), the inhibition was 48.4% (inactive). Turning to `N#CCSc1nc2c(c(=O)n1Cc1ccccc1)C1(CCCC1)Cc1ccccc1-2`, the inhibition was -19% (inactive). On to `C#CCN1C(=O)C(O)(CC(=O)c2cc(OC)ccc2OC)c2ccccc21` (stereo not drawn), for which the inhibition is 51.5% (active). Regarding `CCn1cc(C(=O)NCC2CCCO2)c(=O)c2cc(S(=O)(=O)N3CCCCC3)ccc21` (stereo not drawn), the inhibition was 13.6% (inactive). In the case of `Cc1nn(-c2ncc(C(F)(F)F)cc2Cl)c(=O)n1-c1ccccc1` it was 23.9% (inactive). The same measure for `O=C(COc1ccc(Cl)cc1)NCCC1=CCCCC1`: 26.8% (inactive); for `Cc1nnc(NC(=O)CSc2nccn2-c2cccc(C)c2C)s1`: 13.4% (inactive); for `CC(Oc1ccc(Cl)cc1Cl)C(=O)/C=C/N(C)C` (stereo not drawn): 60.1% (active). For `CCCCN(C)C(=O)c1ccc2c(c1)N(CC)C(=O)c1ccccc1S2(=O)=O`, the inhibition was 22.5% (inactive). Take `O=C(CCCn1c(SCC(=O)c2ccccc2)nc2ccccc2c1=O)NCC1CCCO1` (stereo not drawn): the inhibition is 58.1% (active). The same measure for `Cc1ccc(C(=O)COc2cccc(NC(=O)c3ccco3)c2)cc1`: 32.7% (inactive); for `Cc1cc(NC(=O)c2cc(-c3cccs3)on2)nn1Cc1ccc(Cl)cc1`: 2% (inactive). The same measure for `CN(C)c1nc2n(c(=O)n1)CCO2`: -6% (inactive); for `O=C1CCC(Cc2ccccc2)N1` (stereo not drawn): 8.7% (inactive). Turning to `COc1cccc(/C=N/NC(=O)c2cccc([N+](=O)[O-])c2)c1OS(=O)(=O)c1ccc(C)cc1`, the inhibition is 1.4% (inactive). The same measure for `COc1ccc(CCN(C)CCN2C(=O)c3ccccc3C2=O)cc1OC`: 2.8% (inactive); for `CCOC(=O)c1c(NC(=O)CSc2nnc(C)c(=O)[nH]2)sc2c1CCC2`: -11.3% (inactive). The same measure for `COc1ccccc1-c1nc(C#N)c(N2CCC(C(N)=O)CC2)o1`: -9.9% (inactive); for `CCOC(=O)C1=C(C)NC(C)=C(C(=O)OCC)C1C1=COCCO1`: 88.8% (active); for `Cc1ccccc1Nc1nc(N)nc(CN2CCN(c3ccccn3)CC2)n1`: 12.9% (inactive).

For the molecule `O=S(=O)(c1cccs1)N1CCc2ccccc2C1`, the inhibition was 78% (active). With `CCOC(=O)NCc1ccc2c(c1)OCO2`, the inhibition is 48.5% (inactive). Take `Cc1nc2cc(-c3ccc(F)cc3)nn2c(N2CCOCC2)c1C`: the inhibition is 5.1% (inactive). In the case of `Cc1cc(NC(=O)COC(=O)c2ccc(F)c(S(=O)(=O)N3CCOCC3)c2)no1`, the inhibition is 8.2% (inactive). Regarding `COc1ccc2c(Cl)c(C(=O)NCc3ccco3)sc2c1`, the inhibition was 18.6% (inactive). In the case of `COc1ccc(OC)c(NC(=O)CSc2nc3cccnc3n2C)c1` it was 40.2% (inactive).

Regarding `COc1ccc(C)cc1N(C)C(=O)c1coc(=O)c2ccccc12`, the inhibition was 15.5% (inactive). For `CN(C)CCCNc1c2c(c(C#N)c3nc4ccccc4n13)CCC2`, the inhibition is 0% (inactive). In the case of `Cc1ccc(SCC(=O)Nc2ncc(C)s2)cc1` it was 49.5% (inactive). In the case of `Cc1ccc(-n2ncc3c(Nc4cccc(C(=O)O)c4)ncnc32)cc1` it was -20% (inactive); in that of `Cc1cccc(-n2ncc3c(N4CCc5ccccc54)ncnc32)c1`, 6.2% (inactive). The same measure for `CCC(=O)c1ccc(OCC(O)CN2CC(C)OC(C)C2)cc1` (stereo not drawn): 39.4% (inactive). On to `CSc1ccccc1NC(=O)c1cc(C2CC2)on1`, for which the inhibition is 31.1% (inactive). For `CCC1CCCCN1CCNS(=O)(=O)c1ccc2c(c1)CCN2C(C)=O` (stereo not drawn), the inhibition is -3.7% (inactive).

The record behind these values is PubChem BioAssay AID778 (Sanford-Burnham Center for Chemical Genomics, 2007).
